# Bioassay records: PubChem BioAssay, National Center for Advancing Translational Sciences (NCATS)
# DRD3 antagonist: qHTS of D3 Dopamine Receptor Antagonist: qHTS; max response, negative = inhibition, %; actives 2.5% (n = 360,000); D3R cells, DiscoveRx beta-arrestin luminescence, antagonist mode; stronger effect = lower value; D(3) dopamine receptor (Homo sapiens), P35462; in the data active = max response below about -50%; inconclusive = no clear call, values can overlap the other calls; note: % is set by controls: 0 for no effect and ±100 for the full control effect
# Target sequence (P35462 whole entry, looked up): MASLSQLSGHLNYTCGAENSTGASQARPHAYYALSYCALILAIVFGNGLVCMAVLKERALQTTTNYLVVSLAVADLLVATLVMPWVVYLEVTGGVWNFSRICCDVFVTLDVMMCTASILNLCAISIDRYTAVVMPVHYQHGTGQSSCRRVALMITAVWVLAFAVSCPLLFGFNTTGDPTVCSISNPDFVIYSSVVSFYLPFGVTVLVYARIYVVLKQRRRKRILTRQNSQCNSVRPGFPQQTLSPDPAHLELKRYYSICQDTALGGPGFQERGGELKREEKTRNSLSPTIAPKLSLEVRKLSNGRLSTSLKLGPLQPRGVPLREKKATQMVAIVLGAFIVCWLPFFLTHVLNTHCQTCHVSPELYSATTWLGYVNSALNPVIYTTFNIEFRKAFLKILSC
#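 Cells expressing the human receptor were seeded at 1500 cells/well, incubated overnight at 37 degrees C in 5% CO2, then exposed to library compounds with dopamine controls for 90 minutes at 37 degrees C before luminescent detection.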
# GLP-1R inv ag: qHTS of GLP-1 Receptor Inverse Agonists (Inhibition Mode) | Glucagon-like peptide 1 receptor (Homo sapiens), P43220 | HEK293 GLP-1R CRE-luciferase, luminescence, 24 h; GLP-1R form is constitutively active | Potency, µM (highest dose often 38.3 µM), for inactives: at the top dose activity change, negative = inhibition, usual class: inhibitors | actives 1.6% (n = 410,000) | AID 624417, 2012; note: potency is the fitted concentration of half-maximal effect; % is set by controls: 0 for no effect and ±100 for the full control effect; nearly all actives have a fitted effect of over 55% in size
#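 Readout was luciferase luminescence, measured 12 min after detection reagent at room temperature. Beforehand, GLP-1R reporter HEK293 cells had sat 12 h, then received compounds for 24 hr at 37 deg C.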
# GLP-1R agonist: qHTS of GLP-1 Receptor Agonists; Glucagon-like peptide 1 receptor (Homo sapiens), P43220; HEK293 GLP-1R CRE-luciferase, luminescence, 4-6 h; cells express a hypersensitive GLP-1R form; Potency, µM (doses to about 45.6 µM), without a hit: top-dose activation, most hits filed as activators; actives 0.007% (n = 380,000); note: potency is the fitted concentration of half-maximal effect; % of control where 0% means no effect
# D3 ag: qHTS of D3 Dopamine Receptor Agonist: qHTS. D3R DiscoveRx beta-arrestin cells, luminescence, 90 min. max activation, %. actives 0.58% (n = 410,000). AID 652048, 2013; in the data active = max activation above about 30%; note: 0% is about no effect
#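 Agonist mode: compounds and dopamine controls were applied to plated cells for 90 min at 37 degrees C after an overnight attachment at 1500 cells/well. Luminescent read-out followed 30 - 60 minutes at room temperature with DiscoveRx detection reagent.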
# * hit, by the source's call; ? = inconclusive; · = not tested or not shown; ! = not confirmed by another sample; [ ] = another dose, or the depositor's remark. In the library only some 4.3% were active in any assay of this set; here they are far more common. Unless noted, calls come from the whole dose curve; as a rule, active = well fitted curve in the direction sought with a large enough effect; inconclusive = small, poorly fitted or top-dose-only effect, or another doubt; inactive = no such curve, though single readings can be large; an effect the other way counts as inactive or inconclusive.
SMILES,DRD3 antagonist,GLP-1R inv ag,GLP-1R agonist,D3 ag
COc1ccc(CNC(=O)c2ccc(NC(=O)N3CCSc4ccccc43)cc2)cc1,·,-2%,·,0
COc1ccc(Nc2nc3ccccc3nc2NS(=O)(=O)c2cccs2)c(OC)c1,-101*,-3%,-5%,-15
O=C(O)CSc1nnc(COc2ccccc2)n1-c1ccccc1,5,7%,-4%,2
CCc1cc2c(NCCN3CCCCC3)ncnc2s1,-86*,?,5%,-11
CCOCCN1CCN(c2c(CC)c(C)nc3cc(-c4cc(OC)cc(OC)c4)nn23)CC1,16,?,-20%,1
CCOC(=O)C1(CC2CCCCO2)CCN(Cc2ccc(OC)cc2F)CC1 (stereo not given),-67*,?,18%,-12
CCOC(=O)Cc1ccc(Nc2nc(NC)nc3ccsc23)cc1,-78*,5%,24%,-23
CS(=O)(=O)NCCCNc1ccc(Cl)cc1[N+](=O)[O-],-50*,0%,0%,-3
Cc1ccc(C)c(S(=O)(=O)NCc2ccc(C(=O)N3CCC(Cc4ccccc4)CC3)cc2)c1,-8,10µM*,4%,4
CCc1ccc(NC(=O)CC2C(=O)N(c3ccc(Cl)cc3)C(=O)N2C2CCCC2)cc1 (stereo not given),·,?,·,-1
Cc1nc(N2CCN(S(=O)(=O)c3ccc(Br)cc3)CC2)c2c(C)c(C)sc2n1,-55*,?,-2%,5
COc1ccc2[nH]c(CN3CCN(CC=C(C)C)C(CCO)C3)c(C)c2c1 (stereo not given),14,?,-1%,-8
COC(=O)c1ccccc1NS(=O)(=O)c1ccc(NC(C)=O)cc1,15,8%[7.66 µM],3%,3
COCCn1c(SCC(=O)c2ccc(Cl)cc2)nnc1C(C)C,-70*,7%,0%,-1
O=[N+]([O-])c1cccnc1N1CCC(c2cc(-c3ccc(Cl)cc3Cl)n[nH]2)CC1,?,5µM*,-1%,-1
Cc1cc(C2CCCCC2)n(O)c(=O)c1,45,?,-3%,46*!
Cc1cccc(N2CCN(C(=O)c3ccoc3C)CC2)c1C,7,?,-2%,36*
CC1(C)CC(=O)C=C(c2cc3ccccc3s2)C1,45,11%,-1%,0
CC(C)c1ccc(NC2CCCN(C(=O)CC3CCCC3)C2)cc1 (stereo not given),18,6.3µM*,20%,-3
Cc1ccccc1OCC(=O)Nc1cc(-c2cccc(Br)c2)nn1-c1ccccc1,·,5%,·,1
CCOC(=O)C1CCN(Cc2ccc(F)c(Br)c2)CC1,-78*,-17%,1%,-49
CCn1nccc1C(=O)Nc1nc2ccccc2n1CCN1CCCCC1,-87*,?,6%,-6
COc1cc(S(=O)(=O)n2ccnc2C(C)C)ccc1Br,·,15%,·,0
O=[N+]([O-])c1cccc(COc2ccc(CN3CCCC3)cc2)c1,?,?,-1%,-54
CC1CC(C)CN(c2ncnc3c2cnn3Cc2ccc(Cl)cc2)C1 (stereo not given),-10,2µM*,-6%,2
SMILES,DRD3 antagonist,GLP-1R inv ag,GLP-1R agonist,D3 ag
O=C1OC(c2ccccc2)(c2ccc(O)cc2)c2ccccc21 (stereo not given),4,?,12%,-4
COc1ccccc1C(=O)COC(=O)COc1cccc2c1OC(C)(C)C2,-66*,14%,7%,-19
CN(C)CCNc1nc2sc3c(c2c(=O)n1CCc1ccccc1)CCCCC3,-1,?,8%,-10
CC(C)Nc1nc(NC(C)C)nc(N(C)N)n1,-53*,?,-16%,-10
CC(C)C[C@H]1CNC(=O)C(=O)N1CC1CCN(CCc2ccc(-c3ccccc3)cc2)CC1,-60*,?,1%,-45
CC(C)Cn1c(N)c(C(=O)CSc2nc3ccccc3n2C)c(=O)n(C)c1=O,-54*,1%,12%,11
COc1ccc(NC(=O)CSc2nc3c(c(=O)[nH]2)CN(Cc2ccccc2)CC3)cc1Cl,·,14%,·,-15
Cc1ccc(/C=C/c2onc(C)c2S(=O)(=O)N2CCC(C(=O)N3CC(C)Oc4ccccc43)CC2)cc1 (stereo not given),·,?,·,-19
CCC(CC)C(=O)Nc1cccc(-c2nc3cccnc3s2)c1,·,5%,·,3
C#CCOCCOCCOCCNc1nc(N2CCN(C(=O)[C@H]([C@@H](C)CC)n3cc([C@@H](N)Cc4ccc(O)cc4)nn3)CC2)nc(N2CCN(C(=O)[C@H](Cc3cc4ccccc4[nH]3)n3cc([C@@H](N)CC(C)C)nn3)CC2)n1,-50*,-15%,10%,-10
CC(C)(C)c1ccc(C(=O)CC(=O)c2cc(Cl)ccc2O)cc1,-57*,0%,-7%,-5
COc1ccc(CCN(C)C(=O)CSc2nc3ccccc3c(=O)n2CC2CCCO2)cc1OC (stereo not given),14,6%,15%,7
CC1CCN(C(=O)CCCN2C(=O)c3cccnc3Oc3ccc(Cl)cc32)CC1,-65*,?,2%,-16
COc1ccc(F)cc1C(=O)C1CCCN(Cc2ccc(Oc3ncccn3)cc2)C1 (stereo not given),-73*,?,12%,-12
O=C(Cn1ncc2c([nH]c3ccccc32)c1=O)Nc1cc(F)ccc1F,·,6%,·,2
Cc1[nH]c2ccccc2c(=O)c1CN1CCCCCC1,9,1%,3%,-13
CCOC(=O)Nc1sc2c(c1C#N)CCC(C)C2 (stereo not given),1,42%,?,4
Cc1ccc(CN2CCc3c(OCc4ccc(F)cc4)cccc3C2=O)cc1,-23,4.5µM*,13%,-3
CCSC1=C(C#N)C(c2ccc(C)o2)CC(=O)N1 (stereo not given),1,5%,11%,12
CC(C)(C)OC(=O)CNC(=O)c1[nH]cnc1C(=O)NCC(=O)OCc1ccccc1,67,-28%,-1%,71*
Cc1ccc(C(=O)Cn2cncn2)cc1,18,4%,0%,8
CCCCn1cnc2c(SCc3ccccc3Cl)nc(N)nc21,-14,10µM*,34%,-2
Cc1ccc(C(=O)N2CCOCC2)cc1S(=O)(=O)N1CCOCC1,-2,4%,2%,0
O=C(CCc1nnc2n(Cc3ccccc3Cl)c(=O)c3ccccc3n12)Nc1ccc(F)cc1,·,-3%,·,0
